# In ChEMBL document CHEMBL5606460, “ASAP - DENV-2 NS2B-NS3 protease fluorescence single point” (2024):
# The campaign covered roughly 2,000 compounds. About 110 (5.5%) showed an effect of 50% or more. The list comes from a sample in which strong results are over-represented; it also holds similar structures and randomly drawn compounds.
# Molecular target: Genome polyprotein (dengue virus type 2) (UniProt P29990)
structure (smiles),measurement,setting,value
N#Cc1cccc(NC(=O)[C@@H](NC(=O)c2ccc(Oc3ccc(C(F)(F)F)cc3)cc2)c2ccc(OCc3ccccc3)cc2)c1,inhibition,"Thailand/16681/1984, Concentration 49.5 uM, Number of replicates 2.0, Standard deviation 0.9263674997821656 %",-5.09%
same,inhibition,"Thailand/16681/1984, Concentration 99.01 uM, Number of replicates 2.0, Standard deviation 0.4269393146330484 %",-4.04%
same,inhibition,"Thailand/16681/1984, Concentration 198.0 uM, Number of replicates 2.0, Standard deviation 0.9636779131327375 %",-5.31%
N=C(N)NCCC[C@H](NC(=O)c1nccs1)C(=O)N[C@@H](CCCCN)C(=O)N[C@@H](C(N)=O)c1ccc(OCc2ccc(C(F)(F)F)cc2)cc1,inhibition,"Thailand/16681/1984, Concentration 49.5 uM, Number of replicates 2.0, Standard deviation 0.01715005842126491 %",96.2%
same,inhibition,"Thailand/16681/1984, Concentration 49.5 uM, Number of replicates 2.0, Standard deviation 0.019135343573522066 %",96.1%
same,inhibition,"Thailand/16681/1984, Concentration 49.5 uM, Number of replicates 2.0, Standard deviation 0.03570815875758177 %",95.6%
same,inhibition,"Thailand/16681/1984, Concentration 49.5 uM, Number of replicates 2.0, Standard deviation 0.054562972907415325 %",95.2%
same,inhibition,"Thailand/16681/1984, Concentration 49.5 uM, Number of replicates 2.0, Standard deviation 0.06140896980473687 %",95.7%
same,inhibition,"Thailand/16681/1984, Concentration 49.5 uM, Number of replicates 2.0, Standard deviation 0.10612104410339795 %",97.2%
same,inhibition,"Thailand/16681/1984, Concentration 49.5 uM, Number of replicates 2.0, Standard deviation 0.10687631562871318 %",95.4%
same,inhibition,"Thailand/16681/1984, Concentration 49.5 uM, Number of replicates 2.0, Standard deviation 0.10916370939109642 %",95.9%
same,inhibition,"Thailand/16681/1984, Concentration 49.5 uM, Number of replicates 2.0, Standard deviation 0.11089004430610264 %",91.3%
same,inhibition,"Thailand/16681/1984, Concentration 49.5 uM, Number of replicates 2.0, Standard deviation 0.12066541576232535 %",96.7%
same,inhibition,"Thailand/16681/1984, Concentration 49.5 uM, Number of replicates 2.0, Standard deviation 0.12893024416791762 %",95%
same,inhibition,"Thailand/16681/1984, Concentration 49.5 uM, Number of replicates 2.0, Standard deviation 0.18367124536344298 %",96.2%
same,inhibition,"Thailand/16681/1984, Concentration 49.5 uM, Number of replicates 2.0, Standard deviation 0.22697527774705212 %",95.7%
same,inhibition,"Thailand/16681/1984, Concentration 49.5 uM, Number of replicates 2.0, Standard deviation 0.262397512284336 %",95.2%
same,inhibition,"Thailand/16681/1984, Concentration 49.5 uM, Number of replicates 2.0, Standard deviation 0.3581065989316027 %",96.5%
same,inhibition,"Thailand/16681/1984, Concentration 49.5 uM, Number of replicates 2.0, Standard deviation 0.6751965592419794 %",94.5%
same,inhibition,"Thailand/16681/1984, Concentration 49.5 uM, Number of replicates 4.0, Standard deviation 0.3877656068031149 %",96.3%
same,inhibition,"Thailand/16681/1984, Concentration 49.8 uM, Number of replicates 2.0, Standard deviation 0.008615490185202914 %",98.3%
same,inhibition,"Thailand/16681/1984, Concentration 49.95 uM, Number of replicates 2.0, Standard deviation 0.5898131133050937 %",90.4%
same,inhibition,"Thailand/16681/1984, Concentration 50.0 uM, Number of replicates 2.0, Standard deviation 2.607110988642393 %",82.5%
same,inhibition,"Thailand/16681/1984, Concentration 98.52 uM, Number of replicates 2.0, Standard deviation 0.0007930351015809821 %",99.7%
same,inhibition,"Thailand/16681/1984, Concentration 99.01 uM, Number of replicates 2.0, Standard deviation 0.014371738167426778 %",98.3%
same,inhibition,"Thailand/16681/1984, Concentration 99.01 uM, Number of replicates 2.0, Standard deviation 0.015720437319775387 %",97.7%
same,inhibition,"Thailand/16681/1984, Concentration 99.01 uM, Number of replicates 2.0, Standard deviation 0.019361925031116632 %",97.6%
same,inhibition,"Thailand/16681/1984, Concentration 99.01 uM, Number of replicates 2.0, Standard deviation 0.03515249470681415 %",98%
same,inhibition,"Thailand/16681/1984, Concentration 99.01 uM, Number of replicates 2.0, Standard deviation 0.051056355111308946 %",98.5%
same,inhibition,"Thailand/16681/1984, Concentration 99.01 uM, Number of replicates 2.0, Standard deviation 0.05114267185705925 %",98.8%
same,inhibition,"Thailand/16681/1984, Concentration 99.01 uM, Number of replicates 2.0, Standard deviation 0.05214610402640662 %",98.2%
same,inhibition,"Thailand/16681/1984, Concentration 99.01 uM, Number of replicates 2.0, Standard deviation 0.05969881927955883 %",97.8%
same,inhibition,"Thailand/16681/1984, Concentration 99.01 uM, Number of replicates 2.0, Standard deviation 0.06259043026219424 %",97.6%
same,inhibition,"Thailand/16681/1984, Concentration 99.01 uM, Number of replicates 2.0, Standard deviation 0.0932706385798204 %",98.3%
same,inhibition,"Thailand/16681/1984, Concentration 99.01 uM, Number of replicates 2.0, Standard deviation 0.1268262734902538 %",98.1%
same,inhibition,"Thailand/16681/1984, Concentration 99.01 uM, Number of replicates 2.0, Standard deviation 0.1304084184388917 %",95.2%
same,inhibition,"Thailand/16681/1984, Concentration 99.01 uM, Number of replicates 2.0, Standard deviation 0.16720632611157116 %",97.6%
same,inhibition,"Thailand/16681/1984, Concentration 99.01 uM, Number of replicates 2.0, Standard deviation 0.19540492798887588 %",98.3%
same,inhibition,"Thailand/16681/1984, Concentration 99.01 uM, Number of replicates 2.0, Standard deviation 0.2057251739026474 %",97.9%
same,inhibition,"Thailand/16681/1984, Concentration 99.01 uM, Number of replicates 2.0, Standard deviation 0.39058866931676656 %",97.1%
same,inhibition,"Thailand/16681/1984, Concentration 99.01 uM, Number of replicates 4.0, Standard deviation 0.160745991426317 %",98.2%
same,inhibition,"Thailand/16681/1984, Concentration 99.5 uM, Number of replicates 2.0, Standard deviation 0.012726325201561474 %",99.3%
same,inhibition,"Thailand/16681/1984, Concentration 99.5 uM, Number of replicates 2.0, Standard deviation 0.04880672492519146 %",99.4%
same,inhibition,"Thailand/16681/1984, Concentration 99.9 uM, Number of replicates 2.0, Standard deviation 0.33233565552852545 %",95.1%
same,inhibition,"Thailand/16681/1984, Concentration 100.0 uM, Number of replicates 2.0, Standard deviation 1.0120962127020525 %",91.1%
same,inhibition,"Thailand/16681/1984, Concentration 198.0 uM, Number of replicates 2.0, Standard deviation 0.008588516202155942 %",97.6%
same,inhibition,"Thailand/16681/1984, Concentration 198.0 uM, Number of replicates 2.0, Standard deviation 0.009273655371549035 %",99.3%
same,inhibition,"Thailand/16681/1984, Concentration 198.0 uM, Number of replicates 2.0, Standard deviation 0.015984782353635714 %",99.5%
same,inhibition,"Thailand/16681/1984, Concentration 198.0 uM, Number of replicates 2.0, Standard deviation 0.02043009475977673 %",99%
same,inhibition,"Thailand/16681/1984, Concentration 198.0 uM, Number of replicates 2.0, Standard deviation 0.03091218457183012 %",99%
same,inhibition,"Thailand/16681/1984, Concentration 198.0 uM, Number of replicates 2.0, Standard deviation 0.034661568215359255 %",98.9%
same,inhibition,"Thailand/16681/1984, Concentration 198.0 uM, Number of replicates 2.0, Standard deviation 0.04180427892619749 %",98.9%
same,inhibition,"Thailand/16681/1984, Concentration 198.0 uM, Number of replicates 2.0, Standard deviation 0.05357033033128675 %",99.3%
same,inhibition,"Thailand/16681/1984, Concentration 198.0 uM, Number of replicates 2.0, Standard deviation 0.055172584924276895 %",99.5%
same,inhibition,"Thailand/16681/1984, Concentration 198.0 uM, Number of replicates 2.0, Standard deviation 0.06522309100757873 %",99.1%
same,inhibition,"Thailand/16681/1984, Concentration 198.0 uM, Number of replicates 2.0, Standard deviation 0.07510635839598934 %",99.3%
same,inhibition,"Thailand/16681/1984, Concentration 198.0 uM, Number of replicates 2.0, Standard deviation 0.08009654525967919 %",99.1%
same,inhibition,"Thailand/16681/1984, Concentration 198.0 uM, Number of replicates 2.0, Standard deviation 0.10986503295031769 %",99.2%
same,inhibition,"Thailand/16681/1984, Concentration 198.0 uM, Number of replicates 2.0, Standard deviation 0.15163694309685882 %",99%
same,inhibition,"Thailand/16681/1984, Concentration 198.0 uM, Number of replicates 2.0, Standard deviation 0.1571827940113163 %",98.9%
same,inhibition,"Thailand/16681/1984, Concentration 198.0 uM, Number of replicates 2.0, Standard deviation 0.24491837126989802 %",98.3%
same,inhibition,"Thailand/16681/1984, Concentration 198.0 uM, Number of replicates 4.0, Standard deviation 0.0821711955101111 %",99.2%
same,inhibition,"Thailand/16681/1984, Concentration 295.6 uM, Number of replicates 2.0, Standard deviation 0.015100035709695026 %",100%
same,inhibition,"Thailand/16681/1984, Concentration 295.6 uM, Number of replicates 2.0, Standard deviation 0.020829309708871917 %",99.9%
